Reference: PubChem BioAssay (NCATS)
Values joined by “and” are separate entries in the source; they are usually repeats but may differ in a detail not shown here. Equal values may be shown once. Active and inactive are the calls of the source. Unless noted, calls follow the shape of the dose curve; as a rule, active = well fitted curve in the direction sought with a large enough effect; inconclusive = small, poorly fitted or top-dose-only effect, or another doubt; inactive = no such curve, though single readings can be large; an effect the other way counts as inactive or inconclusive.

Assays:
[1] = qHTS Assay for Identification of Small Molecule Agonists for Hypoxia Response Element Signaling Pathway (AID 914; active = well fitted activation curve with a large enough effect in the signal ratio, with a control signal flat, not every such curve was filed as active; inconclusive = small, poorly fitted or top-dose-only effect, or effect the other way, or a change in a side signal; the % refers to the signal ratio; also: % of control where 0% means no effect); settings: ME-180 (cervical carcinoma) HRE-bla reporter, beta-lactamase ratio, CoCl2, 17 h; activation: stronger effect = higher value
Outline: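 HRE-bla ME-180 assay for agonist-like enhancement of an EC50 CoCl2 stimulus: 17 h at 37 degrees Celsius, CCF4 for 2.5 h, ratiometric 460/530 nm signal converted to %Activity and fitted to AC50.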

[2] = target: Guanine nucleotide-binding protein G(i) subunit alpha-1 (Homo sapiens) (UniProt P63096); experiment: qHTS Assay for Inhibitors of RGS12 GoLoco Motif Activity (Green Fluorophore) (AID 879);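 also: 0% = labeled peptide with Gαi1 and full inhibition = labeled peptide alone without protein; negative values mean loss of peptide binding seen as reduced polarization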
Outline: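 Fluorescence polarization assay: 50 nM Gαi1 with 10 nM FITC-labeled RGS12 GoLoco peptide in 10 mM Tris pH 7.5, 150 mM NaCl, 0.1 mM GDP, 0.05% NP40, 10 min at room temperature with compound.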

[3] = qHTS Assay for Identification of Small Molecule Agonists for Thrombopoietin (TPO) Signaling Pathway (AID 917); also: % is scaled to controls: 0 for no effect and ±100 for the full control effect
Outline: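 Activators of TPO signaling were sought in murine Ba/F3 cells transfected with the human receptor, using a luciferase gene driven by the Glycoprotein IIb promoter; 24-hr compound exposure at 37 C alongside 26 pM TPO, in IL-3-free medium.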

[4] = target: Pyruvate kinase (Leishmania mexicana) (UniProt Q27686); experiment: qHTS Validation Assay for Inhibitors of Leishmania Mexicana Pyruvate Kinase (AID 945);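 also: 0% = DMSO only neutral control wells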
Outline: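 Eight-point qHTS titrations; enzyme 0.2 nM LmPYK (E451W mutant); substrates 0.5 mM PEP, 0.1 mM ADP; 7 mM MgCl2; 1 h room temperature; PKLight luminescence normalized to neutral control.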

[5] = target: Pyruvate kinase PKM (Homo sapiens) (UniProt P14618); experiment: qHTS Assay for Activators of Human Muscle Pyruvate Kinase (AID 954; active = well fitted curve in the direction sought with a large enough effect, not every such curve was filed as active; inconclusive = small, poorly fitted or top-dose-only effect, or effect the other way, or another doubt; inactive = no such curve, though single readings can be large or run the other way;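 also: 0% = uninhibited enzyme and -100% = no enzyme or full thiadiazolimine inhibition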)
Outline: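 Purified human PKM2 (0.1 nM) with 0.5 mM PEP (Km) and 0.1 mM ADP in 50 mM imidazole pH 7.2, KCl, MgCl2, 1 h at room temperature; ATP formed read by coupled luciferase luminescence. Normalized to no-enzyme/110 uM thiadiazolimine inhibition; 0.3 nM enzyme column for activation.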

[6] = target: Alpha-galactosidase (Coffea arabica) (UniProt Q42656); experiment: Counterscreen for Glucocerebrosidase Inhibitors: qHTS Assay for Coffee Bean alpha-Galactosidase at pH 4.5 (AID 957);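 also: series mostly up to about 77 µM; plate controls were enzyme alone for no effect and no enzyme for full effect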
Outline: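 AC50 values derive from Hill-equation modeling of concentration-response data, normalized to no-enzyme and full-activity controls. The pH 4.5 citrate assay used 2 nM coffee bean enzyme and 80 uM fluorogenic substrate for 20 min.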

[7] = target: Alpha-galactosidase A (Homo sapiens) (UniProt P06280); experiment: Counterscreen for Glucocerebrosidase Inhibitors: qHTS Assay for Human alpha-Galactosidase at pH 4.5 (AID 992); also: 0% is about no effect
Outline: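 Human enzyme (2 nM) with 80 uM 4-methylumbelliferyl alpha-D-galactopyranoside in 50 mM citric acid, 0.005% Tween-20, pH 4.5, 20 min at room temperature. Compounds 0.7 nM–77 uM; fluorescence Ex 365/Em 440 after pH 10 stop; AC50 from Hill fits.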

[8] = target: alpha-glucosidase (Oryza sativa, rice) (UniProt Q653V4); experiment: Counterscreen for Glucocerebrosidase Inhibitors: qHTS Assay for Rice alpha-Glucosidase at pH 5.0 (AID 997);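 also: 0% = full activity with enzyme and -100% = basal without enzyme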
Outline: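 Rice alpha-glucosidase (4 nM final) with 400 uM 4-methylumbelliferyl-alpha-D-glucopyranoside in citrate buffer pH 5.0, 20 min at room temperature, stopped at pH 10; fluorescence 365/440 nm, compounds 0.7 nM–77 uM, AC50 from Hill fits.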

[9] = target: Alpha-galactosidase (Coffea arabica) (UniProt Q42656); experiment: Counterscreen for Glucocerebrosidase Inhibitors: qHTS Assay for Coffee Bean alpha-Galactosidase at pH 5.9 (AID 998);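 also: plate controls were uninhibited enzyme for no effect and no-enzyme basal signal for full effect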
Outline: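 Green coffee bean enzyme (2 nM) with 4-methylumbelliferyl alpha-D-galactopyranoside (80 uM) in 50 mM citric acid, 0.005% Tween-20, pH 5.9, 20 min at room temperature; compounds 0.7 nM–77 uM. Stopped at pH 10, fluorescence Ex365/Em440; Hill-fit AC50.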

[10] = target: Muscarinic acetylcholine receptor M1 (Rattus norvegicus) (UniProt P08482); experiment: qHTS Assay for Antagonists of Acetylcholine Muscarinic M1 Receptor: Measurement of IP-One Response (AID 944); also: nearly all actives have a fitted effect of over 75% in size; also: potency is read from the fitted curve at half-maximal effect
Outline: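 Steps: plate transfected CHO-M1 cells overnight; add test compound, 10 min; add carbachol (200 nM, EC80) in stimulation buffer with LiCl; incubate 30 min; add labelled IP1 tracer and anti-IP1 antibody in lysis buffer; read HTRF after 10 min.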

[11] = target: Retinoic acid receptor RXR-alpha (Homo sapiens) (UniProt P19793); experiment: qHTS assay for small molecule agonists of retinoid X receptor alpha signaling (AID 588544; calls by dose curve;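 also: 0% = DMSO basal wells and 100% = reference agonist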)
[12] = target: Estrogen receptor (Homo sapiens) (UniProt P03372); experiment: qHTS assay for small molecule antagonists of estrogen receptor alpha signaling (AID 588513; active = well fitted curve in the direction sought with a large enough effect in the signal ratio, with a control signal flat, not every such curve was filed as active; inconclusive = small, poorly fitted or top-dose-only effect, or effect the other way, or a change in a side signal; inactive = no such curve, though single readings can be large or run the other way; the % refers to the signal ratio; also: potency is read from the fitted curve at half-maximal effect)
Outline: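 Beta-lactamase reporter, antagonist mode, HEK 293 GripTite cells; 0.5nM E2 stimulus, 18 h, 37 C; CCF4 dye 2 h RT; fluorescence. IC50 and efficacy from Hill fits, normalized to E2 and DMSO.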

[13] = target: Peroxisome proliferator-activated receptor delta (Homo sapiens) (UniProt Q03181); experiment: qHTS assay for small molecule antagonists of peroxisome proliferator-activated receptor delta signaling (AID 588535; active = well fitted inhibition curve with a large enough effect in the signal ratio, with a control signal flat, not every such curve was filed as active; inconclusive = small, poorly fitted or top-dose-only effect, or effect the other way, or a change in a side signal; inactive = no such curve, though single readings can be large or run the other way; the % refers to the signal ratio; also: potency is read from the fitted curve at half-maximal effect)
Outline: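 Cells were seeded at 4000 per well in assay medium containing 2% charcoal/dextran FBS and held 5 hrs at 37 C. Compounds were then added for 18 hrs. CCF4 substrate was applied for 2 hrs at room temperature before fluorescence reading.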

[14] = qHTS assay for small molecule activators of the human pregnane X receptor (PXR) signaling pathway (AID 720659; call rule not given here; also: 0% is about no effect)
[15] = target: Estrogen receptor (Homo sapiens) (UniProt P03372); experiment: qHTS assay for small molecule agonists of estrogen receptor alpha signaling (AID 588514; calls by dose curve;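 also: 0% = vehicle only and 100% = reference agonist; nearly all actives have a fitted effect of over 70% in size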)
Outline: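 Reporter-gene assay. […] controls beta-lactamase in HEK 293 GripTite cells; after 18 hrs with compound, CCF4 substrate is added for 2 hrs and fluorescence is read.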

[16] = target: Peroxisome proliferator-activated receptor gamma (Homo sapiens) (UniProt P37231); experiment: qHTS assay for small molecule agonists of peroxisome proliferator-activated receptor gamma signaling (AID 588536; active = well fitted curve in the direction sought with a large enough effect in the signal ratio, with a control signal flat, not every such curve was filed as active; inconclusive = small, poorly fitted or top-dose-only effect, or effect the other way, or a change in a side signal; inactive = no such curve, though single readings can be large or run the other way; the % refers to the signal ratio;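 also: 0% = DMSO basal wells and 100% = rosiglitazone at 2 µM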)
Outline: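 GeneBLAzer PPAR-gamma-UAS-bla HEK293 cells in 1% charcoal/dextran-treated FBS medium were treated 16 h at 37 C with compounds. Beta-lactamase activity was read by CCF4 ratio (460/530 nm). Response was normalized to 2 uM rosiglitazone (100%) and DMSO, then Hill-fitted for EC50 and efficacy.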

[17] = target: Peroxisome proliferator-activated receptor gamma (Homo sapiens) (UniProt P37231); experiment: qHTS assay for small molecule antagonists of peroxisome proliferator-activated receptor gamma signaling (AID 588537; active = well fitted inhibition curve with a large enough effect in the signal ratio, with a control signal flat, not every such curve was filed as active; inconclusive = small, poorly fitted or top-dose-only effect, or effect the other way, or a change in a side signal; the % refers to the signal ratio;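 also: reporter cells co-stimulated with 50 nM rosiglitazone agonist during compound treatment; % of control where 0% means no effect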)
Outline: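 Step one: plate 3000 HEK293 UAS-bla cells per well in medium with 1% stripped serum and hold 6-6.5 h at 37 C. Step two: add compound and 50 nM agonist for 16 h. Step three: CCF4 loading, fluorescence read.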

[18] = target: Thyroid hormone receptor beta (Homo sapiens) (UniProt P10828); experiment: qHTS assay for small molecule agonists of thyroid hormone receptor beta signaling (AID 588545; calls by dose curve)
Outline: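 Agonist activity was read as beta-lactamase CCF4 fluorescence (405 ex, 460/530 em), scaled between DMSO (0%) and 10 nM T3 (100%), then Hill-fitted for EC50 and efficacy. HEK 293 TR-UAS-bla cells in 2% charcoal/dextran FBS medium were exposed 18 h at 37 C.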

[19] = target: Bile acid receptor (Homo sapiens) (UniProt Q96RI1); experiment: qHTS assay for small molecule antagonists of farnesoid X receptor signaling (AID 588526; calls by dose curve; also: % is scaled to controls: 0 for no effect and ±100 for the full control effect)
Outline: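 Antagonist mode: titrated compounds tested against chenodeoxycholic acid stimulation (normalized to 50 uM CDCA and DMSO) in GeneBLAzer HEK293T cells for 16 h. Beta-lactamase read by CCF4 fluorescence; IC50 from Hill fits.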

[20] = target: Glucocorticoid receptor (Homo sapiens) (UniProt P04150); experiment: qHTS assay for small molecule antagonists of glucocorticoid receptor signaling (AID 588533; active = well fitted inhibition curve with a large enough effect in the signal ratio, with a control signal flat, not every such curve was filed as active; inconclusive = small, poorly fitted or top-dose-only effect, or effect the other way, or a change in a side signal; the % refers to the signal ratio;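 also: cells stimulated with 2 nM dexamethasone as agonist; % is scaled to controls: 0 for no effect and ±100 for the full control effect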)
Outline: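 Antagonist-mode qHTS: compound titrations added to GRE-bla HeLa cells, then dexamethasone 2 nM final; 18 h, 37 C. CCF4 FRET fluorescence normalized to dexamethasone and DMSO; IC50 from Hill fit.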

Pyruvate kinase (Leishmania mexicana), sequence (Q27686 2-499 E452W): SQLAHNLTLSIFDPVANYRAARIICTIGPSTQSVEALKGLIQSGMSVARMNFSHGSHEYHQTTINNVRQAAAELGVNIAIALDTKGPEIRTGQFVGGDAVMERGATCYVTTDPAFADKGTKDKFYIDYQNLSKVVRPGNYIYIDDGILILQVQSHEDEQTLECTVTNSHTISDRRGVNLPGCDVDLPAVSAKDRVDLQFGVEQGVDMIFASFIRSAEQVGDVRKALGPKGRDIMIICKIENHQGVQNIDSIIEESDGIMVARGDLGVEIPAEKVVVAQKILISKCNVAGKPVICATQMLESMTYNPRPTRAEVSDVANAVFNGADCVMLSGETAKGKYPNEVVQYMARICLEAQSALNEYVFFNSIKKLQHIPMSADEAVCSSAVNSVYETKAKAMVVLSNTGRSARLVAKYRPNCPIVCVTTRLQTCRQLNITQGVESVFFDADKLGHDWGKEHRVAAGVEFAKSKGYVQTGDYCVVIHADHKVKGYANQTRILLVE
Pyruvate kinase PKM (Homo sapiens), sequence (P14618 whole entry, looked up): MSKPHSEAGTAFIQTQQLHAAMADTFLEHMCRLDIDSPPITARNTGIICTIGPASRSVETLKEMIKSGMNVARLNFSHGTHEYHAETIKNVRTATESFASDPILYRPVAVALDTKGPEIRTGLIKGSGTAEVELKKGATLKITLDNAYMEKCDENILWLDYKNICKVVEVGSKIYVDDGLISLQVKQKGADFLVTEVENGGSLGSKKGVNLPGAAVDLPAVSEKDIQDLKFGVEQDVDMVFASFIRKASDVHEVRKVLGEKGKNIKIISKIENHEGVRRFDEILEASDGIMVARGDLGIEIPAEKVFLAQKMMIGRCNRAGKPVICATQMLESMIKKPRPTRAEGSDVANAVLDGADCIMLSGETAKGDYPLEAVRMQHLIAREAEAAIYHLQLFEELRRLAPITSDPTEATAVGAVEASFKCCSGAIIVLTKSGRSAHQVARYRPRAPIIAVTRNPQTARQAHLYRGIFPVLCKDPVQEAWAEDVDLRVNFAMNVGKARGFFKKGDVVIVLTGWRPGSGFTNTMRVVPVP
Retinoic acid receptor RXR-alpha (Homo sapiens), sequence (P19793 whole entry, looked up): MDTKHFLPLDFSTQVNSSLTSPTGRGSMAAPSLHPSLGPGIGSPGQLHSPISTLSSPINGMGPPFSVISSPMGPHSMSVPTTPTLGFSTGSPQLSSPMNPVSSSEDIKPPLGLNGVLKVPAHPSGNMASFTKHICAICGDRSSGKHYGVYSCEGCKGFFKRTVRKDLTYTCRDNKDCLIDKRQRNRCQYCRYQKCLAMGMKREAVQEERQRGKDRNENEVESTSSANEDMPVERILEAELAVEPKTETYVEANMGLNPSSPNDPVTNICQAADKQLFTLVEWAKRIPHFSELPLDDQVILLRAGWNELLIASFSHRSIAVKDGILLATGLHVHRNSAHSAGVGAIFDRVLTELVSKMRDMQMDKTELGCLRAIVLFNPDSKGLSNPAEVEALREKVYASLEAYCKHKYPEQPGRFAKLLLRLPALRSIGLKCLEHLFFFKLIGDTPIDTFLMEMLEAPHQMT
Alpha-galactosidase A (Homo sapiens), sequence (P06280 whole entry, looked up): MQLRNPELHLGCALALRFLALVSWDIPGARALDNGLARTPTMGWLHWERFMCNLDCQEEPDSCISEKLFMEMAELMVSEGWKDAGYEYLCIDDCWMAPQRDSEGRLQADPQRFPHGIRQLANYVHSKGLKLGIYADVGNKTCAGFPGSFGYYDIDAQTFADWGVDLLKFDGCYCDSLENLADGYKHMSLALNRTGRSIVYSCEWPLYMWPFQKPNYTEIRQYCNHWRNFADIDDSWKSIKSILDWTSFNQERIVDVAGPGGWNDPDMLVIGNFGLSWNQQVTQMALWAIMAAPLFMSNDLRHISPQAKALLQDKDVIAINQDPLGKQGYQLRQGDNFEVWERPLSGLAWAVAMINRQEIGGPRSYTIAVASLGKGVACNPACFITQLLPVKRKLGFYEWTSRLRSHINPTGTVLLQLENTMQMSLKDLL
Alpha-galactosidase (Coffea arabica), sequence (Q42656 whole entry, looked up): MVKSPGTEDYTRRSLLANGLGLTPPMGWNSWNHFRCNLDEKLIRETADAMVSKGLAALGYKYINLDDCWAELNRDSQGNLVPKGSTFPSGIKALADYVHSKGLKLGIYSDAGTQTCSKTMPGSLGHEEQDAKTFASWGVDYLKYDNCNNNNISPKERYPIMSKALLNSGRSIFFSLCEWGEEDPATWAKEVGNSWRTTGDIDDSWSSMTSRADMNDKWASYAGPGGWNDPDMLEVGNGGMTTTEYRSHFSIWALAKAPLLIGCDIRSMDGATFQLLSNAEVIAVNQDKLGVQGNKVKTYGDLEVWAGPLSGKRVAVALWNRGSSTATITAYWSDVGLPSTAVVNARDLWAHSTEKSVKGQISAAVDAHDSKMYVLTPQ
Muscarinic acetylcholine receptor M1 (Rattus norvegicus), sequence (P08482 whole entry, looked up): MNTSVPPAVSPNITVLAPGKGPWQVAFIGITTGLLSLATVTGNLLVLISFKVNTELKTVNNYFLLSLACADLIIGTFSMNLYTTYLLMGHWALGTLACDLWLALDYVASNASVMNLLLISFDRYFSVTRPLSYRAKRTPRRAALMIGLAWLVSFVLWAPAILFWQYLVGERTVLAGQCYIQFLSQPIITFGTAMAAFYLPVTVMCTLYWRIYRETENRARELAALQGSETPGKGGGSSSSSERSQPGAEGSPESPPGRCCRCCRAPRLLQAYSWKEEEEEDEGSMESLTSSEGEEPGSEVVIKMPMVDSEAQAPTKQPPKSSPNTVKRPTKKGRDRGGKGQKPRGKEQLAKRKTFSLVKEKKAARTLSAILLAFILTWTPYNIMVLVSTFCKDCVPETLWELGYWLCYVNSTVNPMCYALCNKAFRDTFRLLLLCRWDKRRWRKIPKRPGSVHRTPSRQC
Bile acid receptor (Homo sapiens), sequence (Q96RI1 whole entry, looked up): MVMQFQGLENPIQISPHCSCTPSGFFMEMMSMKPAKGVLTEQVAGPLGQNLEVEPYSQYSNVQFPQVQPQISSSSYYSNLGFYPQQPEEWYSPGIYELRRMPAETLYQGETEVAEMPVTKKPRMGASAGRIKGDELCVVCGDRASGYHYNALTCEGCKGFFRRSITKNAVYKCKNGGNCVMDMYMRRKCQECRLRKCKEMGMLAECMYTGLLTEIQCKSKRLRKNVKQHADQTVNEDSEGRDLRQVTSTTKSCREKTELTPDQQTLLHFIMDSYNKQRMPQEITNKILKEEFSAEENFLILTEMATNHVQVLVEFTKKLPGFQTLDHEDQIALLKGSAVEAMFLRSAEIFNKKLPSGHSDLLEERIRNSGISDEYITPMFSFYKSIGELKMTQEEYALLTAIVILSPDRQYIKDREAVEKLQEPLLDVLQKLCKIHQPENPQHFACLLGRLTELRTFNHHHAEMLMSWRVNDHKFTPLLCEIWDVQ
Thyroid hormone receptor beta (Homo sapiens), sequence (P10828 whole entry, looked up): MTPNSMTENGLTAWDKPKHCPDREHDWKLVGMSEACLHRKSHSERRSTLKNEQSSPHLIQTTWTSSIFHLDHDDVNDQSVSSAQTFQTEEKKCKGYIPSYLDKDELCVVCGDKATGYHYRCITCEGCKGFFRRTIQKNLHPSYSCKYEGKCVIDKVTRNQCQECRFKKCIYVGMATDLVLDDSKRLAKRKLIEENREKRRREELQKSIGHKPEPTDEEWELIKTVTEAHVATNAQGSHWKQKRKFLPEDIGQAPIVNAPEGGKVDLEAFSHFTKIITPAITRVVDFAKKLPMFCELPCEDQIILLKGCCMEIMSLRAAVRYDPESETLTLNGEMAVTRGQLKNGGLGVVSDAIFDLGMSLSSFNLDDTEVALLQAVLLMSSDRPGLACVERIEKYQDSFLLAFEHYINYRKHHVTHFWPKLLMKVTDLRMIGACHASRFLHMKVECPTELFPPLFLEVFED
Peroxisome proliferator-activated receptor delta (Homo sapiens), sequence (Q03181 whole entry, looked up): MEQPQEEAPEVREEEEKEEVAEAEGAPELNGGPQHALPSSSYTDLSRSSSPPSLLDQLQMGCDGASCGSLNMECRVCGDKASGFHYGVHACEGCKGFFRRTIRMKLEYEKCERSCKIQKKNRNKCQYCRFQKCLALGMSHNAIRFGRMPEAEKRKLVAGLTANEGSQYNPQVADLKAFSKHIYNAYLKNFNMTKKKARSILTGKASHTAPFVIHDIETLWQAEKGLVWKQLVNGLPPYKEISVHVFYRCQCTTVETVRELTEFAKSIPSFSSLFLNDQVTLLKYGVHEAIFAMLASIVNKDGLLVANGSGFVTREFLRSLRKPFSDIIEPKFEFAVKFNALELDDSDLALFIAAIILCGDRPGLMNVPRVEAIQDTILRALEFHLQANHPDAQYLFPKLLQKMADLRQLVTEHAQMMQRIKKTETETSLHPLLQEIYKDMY
Estrogen receptor (Homo sapiens), sequence (P03372 whole entry, looked up): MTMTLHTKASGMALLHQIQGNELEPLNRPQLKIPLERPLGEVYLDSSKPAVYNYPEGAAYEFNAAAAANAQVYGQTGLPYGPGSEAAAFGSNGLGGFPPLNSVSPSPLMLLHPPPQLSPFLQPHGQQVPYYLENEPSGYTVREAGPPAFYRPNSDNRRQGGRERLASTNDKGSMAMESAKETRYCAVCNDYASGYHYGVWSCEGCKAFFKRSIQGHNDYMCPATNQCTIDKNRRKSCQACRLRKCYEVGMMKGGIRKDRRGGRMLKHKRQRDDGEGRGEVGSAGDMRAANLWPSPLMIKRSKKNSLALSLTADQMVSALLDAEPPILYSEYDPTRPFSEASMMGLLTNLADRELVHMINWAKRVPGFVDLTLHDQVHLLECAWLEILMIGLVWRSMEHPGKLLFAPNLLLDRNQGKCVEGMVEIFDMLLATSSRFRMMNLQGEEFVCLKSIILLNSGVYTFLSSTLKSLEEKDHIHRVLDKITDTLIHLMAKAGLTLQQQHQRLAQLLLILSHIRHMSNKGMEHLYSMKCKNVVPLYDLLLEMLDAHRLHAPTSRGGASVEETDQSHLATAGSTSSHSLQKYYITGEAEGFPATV

CC(C)[C@@]1(NC(=O)[C@@H]2C[C@H]3c4cccc5[nH]cc(c45)C[C@@H]3N(C)C2)O[C@]2(O)[C@H]3CCCN3C(=O)CN2C1=O
inactive: activation [1] 9.33%

C[C@H](NC(C)(C)C)C(=O)c1cccc(Cl)c1
inactive: outcome [2] | outcome [3] | Potency [4] | outcome [5] | outcome [6] | outcome [7] | outcome [8] | outcome [9]

C[C@@]12CC[C@H]3[C@@H](CC[C@@H]4C[C@H]5S[C@H]5C[C@]43C)[C@H]1CC[C@H]2O
inactive: activation [1] 1.68%

CS(=N)(=O)CC[C@@H](N)C(=O)O (stereo partly specified)
inactive: outcome [2] | outcome [3] | Potency [10] | Potency [4] | outcome [5] | outcome [6] | outcome [7] | outcome [8] | outcome [9]

NC[C@H](O)c1ccc(O)cc1
inactive: outcome [2] | outcome [3] | Potency [10] | Potency [4] | outcome [5] | outcome [6] | outcome [7] | outcome [8] | outcome [9]

CC(C)N(CC[C@@](C(N)=O)(c1ccccc1)c1ccccn1)C(C)C
inactive: outcome [2] | outcome [3] | Potency [4] | outcome [5] | outcome [6] | outcome [7] | outcome [8] | outcome [9]
active: Potency [10] 5.62 µM and 6.31 µM

COc1ccc(NC(=O)N2CCC3(CC2)CCN(C(=O)Oc2ccccc2)CC3)cc1
inactive: activation [1] -18.1%

C#CCN(C)[C@@H](C)Cc1ccccc1
inactive: outcome [2] | outcome [3] | Potency [10] | Potency [4] | outcome [5] | outcome [6] | outcome [7] | outcome [8] | outcome [9]

CCCCCCCCCc1ccc(O)cc1
inactive: Potency [11]

CC[C@H]1C(=O)OC[C@H]1Cc1cncn1C
inactive: outcome [6] | outcome [9]

O=C1C(Cl)=C(Cl)C(=O)C(Cl)=C1Cl
inactive: outcome [14]
active: Potency [12] 25.1 µM [inconclusive] | Potency [13] 12.6 µM

CNC(=O)N(C)c1nnc(C(C)(C)C)s1
inactive: Potency [12] | Potency [15] | Potency [13] | outcome [16] | Potency [17] | Potency [11] | outcome [18]

CN1CC[C@]2(C)c3cc(O)ccc3N(C)[C@@H]12
inactive: outcome [2] | Potency [10] | Potency [4] | outcome [5] | outcome [6] | outcome [7] | outcome [8] | outcome [9]

CCS(=O)CCSP(=O)(OC)OC (stereo unspecified)
inactive: Potency [12] | Potency [15] | outcome [19] | Potency [20] | Potency [13] | outcome [16] | Potency [11] | outcome [18] | outcome [14]

CC(C)Nc1nc(Cl)nc(NC(C)C)n1
inactive: Potency [15] | Potency [17]

CC(C)N1C(=O)c2ccccc2NS1(=O)=O
inactive: Potency [12] | Potency [15] | Potency [20] | outcome [16] | Potency [11] | outcome [14]

CCC(=O)Nc1ccc(Cl)c(Cl)c1
inactive: outcome [14]

O=C(O)COc1cc(Cl)c(Cl)cc1Cl
inactive: outcome [19] | Potency [20] | Potency [13] | Potency [17]

CC(C)OC(=O)Nc1cccc(Cl)c1
inactive: Potency [15] | outcome [19] | Potency [13] | Potency [17] | Potency [11] | outcome [18]

CNC(=O)Oc1ccccc1OC(C)C
inactive: Potency [12] | Potency [15] | Potency [20] | Potency [11] | outcome [14]

CCCCSP(=O)(SCCCC)SCCCC
inactive: outcome [19] | Potency [20] | Potency [13] | outcome [16] | Potency [17]

CNC(=O)CSP(=S)(OC)OC
inactive: Potency [12] | Potency [15] | Potency [13] | Potency [17] | outcome [18] | outcome [14]

N#Cc1c(Cl)cccc1Cl
inactive: Potency [12] | Potency [15] | Potency [20] | outcome [14]
